In PMC4336329 (PLoS ONE, 2015):
Hit rate of the full screen: of about 310,000 compounds, about 14,000 (4.5%) showed an effect of 50% or more. The effect is printed as a negative number. Only a selection was taken, and strong results are over-represented in it overall.

target: human ether-à-go-go-related gene (hERG) potassium channel (human, UniProt Q12809); experiment: primary screen, population patch clamp on CHO cells stably expressing hERG; higher = less effect of the substance
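Also: peak tail current of the secondary pulse compared with the same well before compound.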

human ether-à-go-go-related gene (hERG) potassium channel, sequence (Q12809 whole entry, looked up): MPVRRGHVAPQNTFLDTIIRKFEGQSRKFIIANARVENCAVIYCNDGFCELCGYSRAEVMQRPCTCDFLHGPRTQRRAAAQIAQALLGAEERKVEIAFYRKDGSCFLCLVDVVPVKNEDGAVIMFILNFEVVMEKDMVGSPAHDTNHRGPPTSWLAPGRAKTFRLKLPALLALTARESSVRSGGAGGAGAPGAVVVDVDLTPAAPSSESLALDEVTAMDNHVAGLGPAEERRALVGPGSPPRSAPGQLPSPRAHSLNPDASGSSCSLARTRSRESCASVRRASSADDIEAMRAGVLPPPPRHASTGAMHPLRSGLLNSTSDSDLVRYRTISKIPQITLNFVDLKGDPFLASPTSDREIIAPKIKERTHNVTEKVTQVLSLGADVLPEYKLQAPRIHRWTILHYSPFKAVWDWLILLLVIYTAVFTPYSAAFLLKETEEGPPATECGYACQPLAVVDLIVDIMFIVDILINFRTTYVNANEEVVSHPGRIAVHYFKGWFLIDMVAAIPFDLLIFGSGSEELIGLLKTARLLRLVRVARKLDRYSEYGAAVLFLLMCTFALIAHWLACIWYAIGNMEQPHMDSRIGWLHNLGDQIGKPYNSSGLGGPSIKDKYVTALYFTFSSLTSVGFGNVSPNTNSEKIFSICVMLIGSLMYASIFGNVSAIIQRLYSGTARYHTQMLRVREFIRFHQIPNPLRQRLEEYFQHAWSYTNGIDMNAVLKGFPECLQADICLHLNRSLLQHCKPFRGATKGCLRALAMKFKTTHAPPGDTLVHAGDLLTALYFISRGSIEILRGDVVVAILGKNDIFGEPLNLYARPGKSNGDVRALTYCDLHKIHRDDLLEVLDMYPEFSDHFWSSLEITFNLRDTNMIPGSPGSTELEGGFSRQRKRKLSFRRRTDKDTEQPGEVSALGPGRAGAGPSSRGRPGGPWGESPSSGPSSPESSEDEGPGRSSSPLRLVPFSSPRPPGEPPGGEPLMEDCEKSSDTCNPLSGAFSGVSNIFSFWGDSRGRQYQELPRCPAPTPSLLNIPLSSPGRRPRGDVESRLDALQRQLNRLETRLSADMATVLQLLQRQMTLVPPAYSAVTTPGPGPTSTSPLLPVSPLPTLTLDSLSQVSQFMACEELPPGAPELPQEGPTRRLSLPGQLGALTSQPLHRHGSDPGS

| Compound | hERG current change (%, negative = inhibition) at 10uM [%] |
| --- | --- |
| CC(C)=CCN1CCN(CCCn2cccn2)CC1CCO (centres unmarked) | -11.8 |
| CCCNc1nc2c(c(=O)[nH]c(=O)n2C)n1CCC(C)C | -0.274 |
| CC1CCN(CCC(=O)Nc2ccc(Br)cc2)CC1.Cl | -54.6 |
| O=S(=O)(NC(=NC1CCCCC1)c1ccccc1)c1ccccc1 | -14.7 |
| Cc1cc(C(=O)Nc2c(F)cc(F)cc2Br)n(-c2ccccc2)n1 | 16 |
| CCCCn1c(N)c(N(CC)C(=O)CCNC(=O)NC23CC4CC(CC(C4)C2)C3)c(=O)[nH]c1=O | 8.45 |
| CCn1c(SCC(=O)Nc2c(C)n(C)n(-c3ccccc3)c2=O)nc2c1c(=O)n(C)c(=O)n2C | 18.2 |
| CCN(CC)C(=O)CSc1nc2cc(OC)c(OC)cc2c(=O)n1Cc1ccc(Cl)cc1 | -77 |
| CN1CCN(c2cc([N+](=O)[O-])ccc2Cl)CC1 | -23.3 |
| O=C(CN1CCN(S(=O)(=O)N2CCCCCC2)CC1)Nc1cc(Cl)ccc1Cl | 7.48 |
| COC(=O)c1[nH]c2ccccc2c1NC(=O)C(C)N1CCOCC1 (centres unmarked) | 9.7 |
| CC(C)OC(=O)CSc1nnc(COc2ccc([N+](=O)[O-])cc2)n1C | -69.9 |
| O=C(COC(=O)c1ccccc1)Nc1cccc(S(=O)(=O)N2CCOCC2)c1 | -26.5 |
| CCN(CC)CCSc1nnc2c3cc(F)ccc3n(Cc3ccccc3)c2n1 | -77 |
| Cl.O=C(Nc1cc(F)cc(F)c1)c1ccc(NCCCN2CCCCCC2)c([N+](=O)[O-])c1 | -72.1 |
| O=C(OCC(=O)c1ccc(Cl)s1)c1ccc(CO)cc1 | -2.65 |
| CC(=O)NCCc1nc2cc(NS(=O)(=O)c3ccc(Cl)cc3)ccc2n1C | 10.4 |
| CCCn1c(=O)c(Cc2ccccc2)c(O)c2ccccc21 | 1.06 |
| COc1ccc(NC(=S)N(CCCN2CCC(C)CC2)Cc2cccs2)cc1 | -68.2 |
| CCCCNS(=O)(=O)c1ccc2c(c1)oc(=O)n2CC(=O)OCC | 5.06 |
| CC(C)(C)NC(=S)NC(=O)C12CCC3CC(CC(C3)C1)C2 | 6.45 |

| Compound | hERG current change (%, negative = inhibition) at 10uM [%] |
| --- | --- |
| COc1ccccc1C(=O)Nc1cccc2nc(C)ccc12 | 8 |
| O=C(c1ccco1)N1CCN(c2ccc(F)cc2)CC1 | -0.235 |
| CCC/C(=N\NC(=O)C1CC1)c1ccc(Br)cc1 | 11.9 |
| Cc1ccc(C(=O)O/N=C/c2c(Cl)n(C)c3ccccc23)cc1 | 16.2 |
| COc1ccc(SCCN2CC[C@@H](NC(=O)OCc3ccccc3)CCC2=O)cc1 | -54.4 |
| O=C(CN1C(=O)NC2(CCCCCC2)C1=O)c1ccc(OC(F)F)cc1OC(F)F | -35 |
| Cc1c(OCC(N)=O)ccc2c(-c3ccccc3)cc(=O)oc12 | 5.53 |
| O=C(CN1CCN(c2ccccc2)CC1)NC(=O)NCc1ccco1 | 9.72 |
| COc1cccc(CNC(=O)CCC2CCCN(C/C=C/c3ccccc3OC)C2)c1 (centres unmarked) | -68.5 |
| CCCC(c1nnnn1Cc1ccccc1)N1CCC(C(N)=O)CC1.Cl (centres unmarked) | -3.44 |
| N#Cc1cc(Nc2c(N)nc[nH]c2=O)c([N+](=O)[O-])cc1C#N | 8.95 |
| O=C1C2C3C=CC(C4CC34)C2C(=O)N1/N=C/c1ccc(-c2ccc(Cl)cc2[N+](=O)[O-])o1 (centres unmarked) | -13.5 |
| Cc1cc(NC(=O)Nc2ccc(F)cc2)no1 | -8.3 |
| O=C1c2ccccc2N2C(=O)c3ccccc3C2N1Cc1ccco1 (centres unmarked) | -27.4 |
| COc1ccc(C2CC(=O)c3cc(OC)c(OC)cc32)cc1OC (centres unmarked) | 20.7 |
| O=C(c1ccc2c3c(cccc13)CC2)C1CCCN(C(=O)c2ccc(=O)[nH]c2)C1 (centres unmarked) | 4.99 |
| COc1ccc(C(=O)N(Cc2nc(-c3ccc(C)cc3)no2)C(C)C)cc1OC | -31.4 |
| Cc1nnc(Nc2ccc3c(c2)ncn3C)c2ccccc12 | 0.0649 |
| CN1CCCC(OC(=O)c2cc(Cl)cc(Cl)c2)C1.Cl (centres unmarked) | -43.4 |
| O=C(CNC(=S)N(CCCN1CCOCC1)Cc1cccs1)N1CCCCCC1 | -41.4 |
